From PubChem BioAssay AID1159580 (chemical genetic matrix, 2015)
Values joined by “and” are separate entries in the source; they are usually repeats but may differ in a detail not shown here. Equal values may be shown once. Out of some 5,500 compounds screened, about 2,000 (36%) were called active. Another 18% or so got no clear call; they are omitted. Cut-off read from the data, not from the text of the source: active = normalized growth mostly below about 0.91 (no sharp cut-off); inconclusive = no clear call, values can overlap the other calls; inactive = mostly above about 0.92. This is one part of the list.

Assay: chemical genetic growth profiling, strain panel (AID 1159580);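 note: tested at 20 µM; growth read once vehicle control cultures reached saturation at 30 °C; 1 = growth at the plate median or of vehicle wells; lower values mean less growth of the strain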
Settings: S. cerevisiae deletion strains, growth OD

Measured: normalized growth

CCC(=O)OC1[C@@H]2CC3=C4CC(=O)O[C@@H](c5ccoc5)[C@]4(C)CCC3[C@@](C)(C2=O)[C@@H](CC(=O)OC)C1(C)C (stereo partly specified)
inactive: locus YAL021C, strain ccr4, hits give low values 1.03 | locus YAL026C, strain drs2, hits give low values 0.973 | locus YAL030W, strain snc1, hits give low values 0.998 | locus YBL061C, strain skt5, hits give low values 0.992 | locus YBR009C, strain hhf1, hits give low values 0.992 | locus YBR021W, strain FUR4, hits give low values 1.01 | locus YBR023C, strain chs3, hits give low values 0.995 | locus YBR171W, strain sec66, hits give low values 0.983 | locus YBR229C, strain ROT2, hits give low values 1 | locus YBR231C, strain swc5, hits give low values 0.989 | locus YBR279W, strain paf1, hits give low values 0.999 | locus YCL011C, strain gbp2, hits give low values 1.01 | locus YCL016C, strain dcc1, hits give low values 1.01 | locus YCL029C, strain bik1, hits give low values 1.02 | locus YCL061C, strain MRC1, hits give low values 0.998 | locus YCL069W, strain vba3, hits give low values 0.995 | locus YCR088W, strain abp1, hits give low values 0.996 | locus YDL005C, strain med2, hits give low values 0.978 | locus YDL035C, strain GPR1, hits give low values 1 | locus YDL040C, strain nat1, hits give low values 0.976 | locus YDL074C, strain BRE1, hits give low values 1.01 | locus YDL101C, strain DUN1, hits give low values 1 | locus YDL185W, strain tfp1, hits give low values 1.02 | locus YDL192W, strain arf1, hits give low values 1.01 | locus YDR001C, strain nth1, hits give low values 0.992 | locus YDR069C, strain doa4, hits give low values 0.982 | locus YDR101C, strain arx1, hits give low values 1.02 | locus YDR137W, strain rgp1, hits give low values 0.901 | locus YDR159W, strain sac3, hits give low values 0.991 | locus YDR162C, strain NBP2, hits give low values 0.999 | locus YDR195W, strain ref2 0.984 | locus YDR297W, strain sur2, hits give low values 0.994 | locus YDR318W, strain mcm21, hits give low values 1.01 | locus YDR334W, strain swr1, hits give low values 0.982 | locus YDR335W, strain msn5, hits give low values 0.996 | locus YDR388W, hits give low values 1.01 | locus YDR392W, strain spt3, hits give low values 0.837 | locus YDR502C, strain sam2, hits give low values 1.02 | locus YEL003W, strain gim4, hits give low values 0.989 | locus YEL037C, strain rad23, hits give low values 0.984 | locus YEL061C, strain CIN8 (second series), hits give low values 0.986 | locus YEL061C, strain CIN8, hits give low values 0.992 | locus YER015W, strain faa2, hits give low values 1 | locus YER016W, strain bim1, hits give low values 0.991 | locus YER110C, hits give low values 1.02 | locus YER111C, strain swi4, hits give low values 0.977 | locus YER155C, strain BEM2 (second series), hits give low values 1 | locus YER155C, strain BEM2, hits give low values 0.998 | locus YER167W, strain BCK2, hits give low values 0.994 | locus YFR010W, strain ubp6, hits give low values 0.984 | locus YGL078C, strain dbp3, hits give low values 1 | locus YGL086W, strain mad1, hits give low values 1 | locus YGL167C, strain pmr1, hits give low values 0.989 | locus YGL173C, strain kem1, hits give low values 0.979 | locus YGL227W, strain vid30, hits give low values 0.988 | locus YGL240W, strain doc1, hits give low values 0.99 | locus YGL248W, strain PDE1, hits give low values 1 | locus YGL253W, strain hxk2, hits give low values 0.954 | locus YGR135W, strain pre9, hits give low values 1.02 | locus YGR252W, strain gcn5, hits give low values 1.05 | locus YHR013C, strain ard1, hits give low values 0.966 | locus YHR027C, strain rpn1, hits give low values 0.988 | locus YHR030C, strain SLT2, hits give low values 1 and 0.969 | locus YHR079C, strain IRE1 (second series), hits give low values 1.01 | locus YHR079C, strain IRE1, hits give low values 0.987 | locus YHR094C, strain hxt1, hits give low values 1.01 | locus YHR129C, strain ARP1, hits give low values 1 | locus YHR142W, strain chs7, hits give low values 1.01 | locus YHR200W, strain rpn10, hits give low values 1.02 | locus YIL066C, strain RNR3, hits give low values 0.999 | locus YIL073C, strain SPO22, hits give low values 1.05 | locus YIL125W, strain kgd1, hits give low values 1.01 | locus YIR030C, strain dcg1, hits give low values 1.01 | locus YJL092W, strain hpr5, hits give low values 0.995 | locus YJL095W, strain BCK1 (second series), hits give low values 0.995 | locus YJL095W, strain BCK1, hits give low values 0.992 and 0.999 | locus YJL115W, strain asf1, hits give low values 0.989 | locus YJL129C, strain trk1, hits give low values 0.974 | locus YJL134W, strain LCB3, hits give low values 0.998 | locus YJL154C, strain vps35, hits give low values 0.996 | locus YJL164C, strain tpk1, hits give low values 1.01 | locus YJL166W, strain qcr8, hits give low values 1 | locus YJL168C, strain set2, hits give low values 1 | locus YJL187C, strain SWE1 (second series), hits give low values 1.01 | locus YJL187C, strain SWE1, hits give low values 0.998 | locus YJR043C, strain POL32, hits give low values 1.02
